Only some compounds are listed: those with a hit (about 19% of all), similar ones and a draw of the others.
HT1080-NT tox – qHTS for induction of synthetic lethality in tumor cells producing 2HG: qHTS for the HT-1080-NT fibrosarcoma cell line; Potency, µM (titrated, usually from 46.1 µM), inactives show top-dose activity, negative = less viability, hits mostly cytotoxic; HT-1080-NT fibrosarcoma viability, CellTiter-Glo ATP luminescence, 48 h; 1.6% of 360,000 active;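 also: NT is the 2HG producing partner of a matched IDH1 knockdown line; potency is read from the fitted curve at half-maximal effect; 0% = DMSO-treated cells and -100% = media-only wells without cells; nearly all actives have a fitted effect of over 55% in size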
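HT-1080-NT; 750 cells/well; 5% FBS RPMI; 48 h compound, 37 degrees C; CellTiter-Glo luminescence; curve fitting and curve-class assignment.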
HT1080 IDH1KD tx – qHTS for induction of synthetic lethality in tumor cells producing 2HG: qHTS for the HT-1080-IDH1KD cell line. HT-1080 IDH1 knockdown viability, ATP luminescence, 48 h. Potency, µM (titrated, usually from 46.1 µM), for the others: at the highest dose activity, negative = toxicity, usual class: cytotoxic. 2% of 360,000 active. AID 686971, 2013;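 also: potency is read from the fitted curve at half-maximal effect; 0% = DMSO wells and -100% = cell-free medium wells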
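Viability of IDH1-knockdown HT-1080 fibrosarcoma cells was assessed by CellTiter-Glo after 48 h at 37 °C with titrated compound; concentration-effect curves were classified by fit quality and response size.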
TDP1 cell noCPT – qHTS for Inhibitors of human tyrosyl-DNA phosphodiesterase 1 (TDP1): qHTS in cells in absence of CPT; Potency, µM (top dose mostly 46.2 µM), for the others: at the top dose activity change, negative = growth inhibition, actives largely listed as inhibitors; DT40 Tdp1-/- hTDP1 cells, no CPT, ATP luminescence, 48 h; 15% of 420,000 active; also: potency is read from the fitted curve at half-maximal effect; nearly all actives have a fitted effect of over 55% in size
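Stably hTDP1-transfected Tdp1-null chicken DT40 cells were treated with library compounds minus camptothecin and grown for at least 48 hr at 37 °C, after which cellular ATP was quantified by luminescence.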
TDP1 cell CPT – qHTS for Inhibitors of human tyrosyl-DNA phosphodiesterase 1 (TDP1): qHTS in cells in presence of CPT; chicken DT40 Tdp1-/-;hTDP1 cells + 20 nM CPT, ATP luminescence, 48 h; Potency, µM (titrated, usually from 46.2 µM), inactives show at the top dose activity change, negative = growth inhibition, most hits filed as inhibitors; 12% of 420,000 active; also: potency is read from the fitted curve at half-maximal effect; nearly all actives have a fitted effect of over 55% in size
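Chicken DT40 Tdp1-/- cells stably complemented with human TDP1 were seeded at 400 cells/well in medium containing 20 nM camptothecin, exposed to pin-transferred compounds, and grown at 37 °C for at least 48 hr. Viability was read as ATP luminescence.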
IL-1B inflam inh – qHTS for Inhibitors of Inflammasome Signaling: IL-1-beta AlphaLISA Primary Screen; THP-1 LPS/ATP IL-1B secretion, AlphaLISA, 16 h; stronger effect = lower value; activity change, % at 57.5 µM; 4.7% of 360,000 active; in the data active = activity change below about -50%; inconclusive = mostly about -30% to -49%
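Secreted IL-1B measured by AlphaLISA bead assay after 16 h compound exposure of THP-1 cells; compounds (final up to 57.5 uM) added 1 h before LPS (250 ng/mL) and ATP (1.25 mM) stimulation; lower signal means less secretion.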
Starred values were filed as active, the others as inactive; i = inactive; ? = inconclusive; . = no result given; [ ] = dose if it differs, or a comment. Unless noted, calls follow the shape of the dose curve; as a rule, active = well fitted curve in the direction sought with a large enough effect; inconclusive = small, poorly fitted or top-dose-only effect, or another doubt; inactive = no such curve, though single readings can be large; an effect the other way counts as inactive or inconclusive. Unless noted, % is scaled to controls: 0 for no effect and ±100 for the full control effect.

SMILES	HT1080-NT tox	HT1080 IDH1KD tx	TDP1 cell noCPT	TDP1 cell CPT	IL-1B inflam inh
Cc1ccc(CN2CC(C(=O)N(Cc3nnc(-c4ccccc4Cl)o3)C3CC3)CC2=O)cc1 (stereo unspecified)	-6%	-5%	-26%	-21%	?
Nc1ccc2nc(-c3ccc(N)c(Cl)c3)[nH]c2c1	-21%	-9%	8.2µM*	6.5µM*	?
COc1ccc(CC(=O)NO)cc1	16%	19%	?	-6%	.
O=C(COC(=O)CCC(=O)c1ccc(F)cc1)Nc1cccc(S(=O)(=O)N2CCOCC2)c1	0%	-1%	1%	-19%	4
Nc1[nH]nc2ncc3cc4ccccc4nc3c12	?	?	9.2µM*	18µM*	-95*
Nc1nc(SCc2ccccc2Cl)c2ncn(C3OC(CO)C(O)C3O)c2n1 (stereo unspecified)	3%	0%	-29%	-9%	-26
O=C(c1n[nH]c2ccccc12)N1CCN(c2ccc(F)cc2)CC1	10%	12%	-26%	-28%	-8
COc1ccccc1N1CCN(c2cc(=O)n(Cc3ccc(F)cc3)c(=O)[nH]2)CC1	12µM*	?	4.6µM*	3.7µM*	32
COc1ccccc1-c1cccc(-c2nc(C(=O)N3CCCCC3)cc3c2[C@H](CCO)N(S(=O)C(C)(C)C)C3)c1 (stereo partly specified)	-7%	-8%	18µM*	21µM*	-9
FC(F)(F)c1cccc(Sc2nc(-c3ccccc3)nnc2C(F)(F)F)c1	?	?	12µM*	8.2µM*	-118*
Cc1ccc(S(=O)(=O)NC2=NCN(CCOC(=O)c3ccc([N+](=O)[O-])cc3)CN2)cc1	10%[9.24 µM]	6%	-5%	?	64
CCCCC(CC)CNC(=O)C1CCC(CNS(=O)(=O)c2cccc3nsnc23)CC1 (stereo unspecified)	.	.	21µM*	?	.
CC(C)NC(=O)N(C)C[C@@H]1Oc2ccc(NC(=O)CCN3CCOCC3)cc2CC(=O)N([C@@H](C)CO)C[C@@H]1C	-2%	-12%	7%	-5%	-3
COc1ccc(S(=O)(=O)N2CC3CCCN3c3ccc(C(F)(F)F)cc32)cc1 (stereo unspecified)	-15%	-26%	?	26µM*	?
O=[N+]([O-])c1ccc(/C=N/Nc2ccc3ccccc3c2)o1	?	?	-30%	?	-9
Cc1ccc(NS(=O)(=O)c2ccc(-c3cnc(C4CC4)o3)cc2)cc1N(C)C	.	.	0.73µM*	1µM*	.
O=C1C(=Cc2cccs2)C(=O)c2ccccc21	-3%	-10%	-6%	3%	0
CC(=O)OC1CC2C(C)(C)C(=O)C3OC3[C@]2(C)C2CC[C@@]3(C)C(c4ccoc4)OC(=O)C4OC43[C@]12C (stereo partly specified)	.	.	-12%	7%	.
CCOc1ccc2oc(=O)cc(CN3CCN(C(=O)c4ccc(Cl)cc4)CC3)c2c1	.	.	21µM*	?	.
CC1(C)Cc2c(sc3ncnc(NN)c23)CO1	1%	6%	?	?	70
Cc1ncc2c(c1CNC(=O)c1ccc3c(c1)OCO3)CCN(C(=O)c1scc3c1CCCC3)C2	.	.	-13%	7%[9.04 µM]	.
CCn1c(O)c(N=NC(=O)CNC(=O)c2cccnc2)c2ccccc21	-3%	-3%	?	-9%	-20
CCN(CC)c1ccc(NC(=O)Cn2nc(C)n3cccc3c2=O)c(C)c1	.	.	18µM*	15µM*	.
CN1CC[C@]2(CCN3CCc4c(oc5ccccc45)[C@@H]3C2)N(C)C1=O	?	-3%	18µM*	?	25
CCCc1cc(=O)oc2c3c(c4c(c12)OC(C)(C)C=C4)OC(C)C(C)C3O (stereo unspecified)	5.8µM*	3.7µM*	6.5µM*	8.2µM*	-71*

Source: PubChem BioAssay (National Center for Advancing Translational Sciences (NCATS))
